From the OligoGym collection

The sequences below were run against C1orf64 (assay: pooled miR-30 sensor sort-seq; sequence = guide strand). Conditions: shRNA.
Note: reference of the scale not given here.

Q: With TTAGCCTCGGGAACCTCCTGGG as the sequence, how does the sensor-assay potency score (higher = more potent) read?
A: -0.502

Q: Which sensor-assay potency score (higher = more potent) does the source give for ATTGGTGGGGTGACAAGCCCTC here?
A: -0.204

Q: For ATGTAAGTCTTCATTGGTGGGG, which sensor-assay potency score (higher = more potent) is on record?
A: -0.782

Q: TAGCCTCGGGAACCTCCTGGGG was tested. Which sensor-assay potency score (higher = more potent) did it give?
A: -1.66

Q: With TCAATAACAAAAGTCAGGTGAG as the sequence, how does the sensor-assay potency score (higher = more potent) read?
A: -0.224

Q: With TAAGTCTTCATTGGTGGGGTGA as the sequence, how does the sensor-assay potency score (higher = more potent) read?
A: -0.373

Q: How did the sensor-assay potency score (higher = more potent) turn out when TTCAGTGAGTCCTTGACTGTTC was run?
A: 0.426

Q: How did the sensor-assay potency score (higher = more potent) turn out when TTCCCCACAGAACACGATGTAA was run?
A: -1.15

Q: Which sensor-assay potency score (higher = more potent) does the source give for AAGTTGAAGACCTCACAGGCGC here?
A: -0.73

Q: How did the sensor-assay potency score (higher = more potent) turn out when TTGAAGACCTCACAGGCGCAGC was run?
A: -1.07

Q: For TGTAAGTCTTCATTGGTGGGGT, which sensor-assay potency score (higher = more potent) is on record?
A: 0.329

Q: Which sensor-assay potency score (higher = more potent) does the source give for TTTCAGTGAGTCCTTGACTGTT here?
A: -0.901

Each sequence was assayed against C1orf84 in the same assay as above. Conditions: shRNA.

Q: For TTCATTAACAGGAACACCTGCC, which sensor-assay potency score (higher = more potent) is on record?
A: 0.858

Q: For TAGTTACATAGATCTCAGGCTG, which sensor-assay potency score (higher = more potent) is on record?
A: -0.122

Q: For ATTAACAGGAACACCTGCCCAG, which sensor-assay potency score (higher = more potent) is on record?
A: 0.146

Q: With TCCAACTCAATGACAAACCGAT as the sequence, how does the sensor-assay potency score (higher = more potent) read?
A: -0.656

Q: With TTCATCAAACAAGATCTCCCCT as the sequence, how does the sensor-assay potency score (higher = more potent) read?
A: 0.55

Q: TTCCTGTTCAGACAGCATCTCC was tested. Which sensor-assay potency score (higher = more potent) did it give?
A: -0.954

Q: How did the sensor-assay potency score (higher = more potent) turn out when TTACATAGATCTCAGGCTGGAA was run?
A: -0.261

Q: With TTAACAGGAACACCTGCCCAGC as the sequence, how does the sensor-assay potency score (higher = more potent) read?
A: -1.3

Q: For TCATCAAACAAGATCTCCCCTG, which sensor-assay potency score (higher = more potent) is on record?
A: -0.444

Q: For TTTCATTAACAGGAACACCTGC, which sensor-assay potency score (higher = more potent) is on record?
A: 0.405

Q: Which sensor-assay potency score (higher = more potent) does the source give for TTGGTGCAGATGACTGAGGAAC here?
A: -1.39

These sequences were tested against C20orf112 in the same assay as above. Conditions: shRNA.

Q: Which sensor-assay potency score (higher = more potent) does the source give for TCGTCATCATCTGCCGTCGGGG here?
A: -1.61

Q: For TTGTCTCGCTCTCACAGGCAGC, which sensor-assay potency score (higher = more potent) is on record?
A: -1.65

Q: With TTCTTGTCTCGCTCTCACAGGC as the sequence, how does the sensor-assay potency score (higher = more potent) read?
A: -0.87

Q: How did the sensor-assay potency score (higher = more potent) turn out when TTTCTTGTCTCGCTCTCACAGG was run?
A: -0.96

Q: For ATTGTCCTCATGGTCATCGTGG, which sensor-assay potency score (higher = more potent) is on record?
A: -0.617

Q: For ATCGTCGTCATCATCTGCCGTC, which sensor-assay potency score (higher = more potent) is on record?
A: -0.187

Q: Which sensor-assay potency score (higher = more potent) does the source give for TTTCATGCTGAGGTCCGTGGGC here?
A: -0.763

Q: Which sensor-assay potency score (higher = more potent) does the source give for TAGATCTCTAGACGCATCCGCT here?
A: 0.0864

Q: With TTGACTGTGGAGGTTCTGCGGG as the sequence, how does the sensor-assay potency score (higher = more potent) read?
A: -0.683

Q: Which sensor-assay potency score (higher = more potent) does the source give for TTCATCTGCAGAGCGCAGCAGG here?
A: -0.526

Q: For TTGATGGAATCGTAGCTCCCAG, which sensor-assay potency score (higher = more potent) is on record?
A: -1.02

Q: With TTCATCTTGTCATTGTCCTCAT as the sequence, how does the sensor-assay potency score (higher = more potent) read?
A: 0.226

Each sequence was assayed against C20orf54 in the same assay as above. Conditions: shRNA.

Q: TGAAGAGGTGCAGTCCACCAGG was tested. Which sensor-assay potency score (higher = more potent) did it give?
A: -0.698

Q: With TTCTCCTCTAGATACCCCTGGC as the sequence, how does the sensor-assay potency score (higher = more potent) read?
A: -0.528

Q: For TTTCTCCTCTAGATACCCCTGG, which sensor-assay potency score (higher = more potent) is on record?
A: 0.0398

Q: Which sensor-assay potency score (higher = more potent) does the source give for ATCTCAGTGACATTGACGCAGG here?
A: -1.25
